From PubChem BioAssay (NCATS)
Records with an inconclusive call do not appear. Entries that show only a call come without a potency. Calls of active or inactive are those of the source. Calls follow the shape of the dose curve; as a rule, active = well fitted inhibition curve with a large enough effect; inconclusive = small, poorly fitted or top-dose-only effect; inactive = flat fitted curve, though single readings scatter.

experiment: qHTS to identify inhibitors of the type 1 interferon - major histocompatibility complex class I in skeletal muscle: primary screen against the NCATS Pharmaceutical Collection (AID 1347407); conditions: human skeletal muscle cells, IFN-b-induced MHC-I HiBiT luminescence, 24 h; series mostly up to 45.9 µM
Source text: Assay Submitter (PI): Travis B. Kinder Ph.D. & James Inglese Ph.D.
Assay Development and Screening Technology Laboratory (ADST)
National Center for Advancing Translational Sciences (NCATS), Rockville, MD
National Institute of Health (NIH), Bethesda, Maryland
Idiopathic inflammatory myopathies, collectively referred to as myositis, are a group of rare autoimmune diseases characterized by skeletal muscle inflammation, weakness, and usually accompanied by systemic pathologies of the skin, lungs, or vasculature. Current immunosuppressive therapies and glucocorticoids are often not curative and are accompanied by harsh side effects, especially in children with juvenile myositis. We initiated a drug repurposing and development program to identify more targeted, less toxic therapeutics to treat myositis. Although its cause is not known, muscle from a subset of patients have an abundance of the inflammatory type 1 interferon (IFN) and a down-stream product major histocompatibility complex class I (MHC class I), which are both thought to contribute to damage and weakness. We conducted quantitative high throughput screening on 6,576 compounds (4,679 unique) through a series of cell-based assays to identify those that inhibit the IFN-stimulated expression of MHC class I in muscle precursor cells (myoblasts). The compound identification and evaluation strategy utilized a primary screen with reporter-tagged MHC class I in genome-engineered myoblasts, ATP content counter screen for viability, HLA-ABC immunofluorescence secondary screen, and HLA-B RT-qPCR tertiary screen.
The primary screen utilized CRISPR/Cas9 genome-engineering of immortalized human myoblasts, C25cl48, where a pro-luminescent reporter HiBit was fused to the C-terminus of endogenous MHC class I allele HLA-B*08:01 (HLA-B HiBit myoblasts). HiBit is an 11 amino acid fragment of NanoLuc luminescent reporter (Promega Corporation), and when complexed to the larger LgBit fragment, the reconstituted enzyme produces light in the presence of furimazine substrate (Schwinn et al., 2018). Briefly, HLA-B HiBit myoblasts were plated into 1536-well plates, treated with 4.0 ng/ml human IFN-beta and 2,816 compounds from the NCATS Pharmaceutical Collection (NPC) that contains all drugs approved in the US, EU, and Japan (Huang et al., 2011) in an 8-point, 1:5 titration with a high final concentration of 46 uM. After 24 hrs of treatment, cells were assayed by Nano-Glo HiBiT Lytic Detection System (Promega) and luminescence measured by a ViewLux 1430 Ultra HTS (Perkin Elmer).
Huang R, Southall N, Wang Y, Yasgar A, Shinn P, Jadhav A, Nguyen D-T, Austin CP. 2011. The NCGC pharmaceutical collection: a comprehensive resource of clinically approved drugs enabling repurposing and chemical genomics. Sci Transl Med 3:80ps16. doi:10.1126/scitranslmed.3001862
Schwinn MK, Machleidt T, Zimmerman K, Eggers CT, Dixon AS, Hurst R, Hall MP, Encell LP, Binkowski BF, Wood K V. 2018. CRISPR-Mediated Tagging of Endogenous Proteins with a Luminescent Peptide. ACS Chem Biol 13:467-474. doi:10.1021/acschembio.7b00549
PROTOCOL TABLE (as described by Inglese et al., 2007)
SEQUENCE No. (e.g., 1, 2, 3, etc.); […] (e.g., Cells, Incubation, Reagent, etc.); VALUE; DESCRIPTION
1a; Cells; 5 uL; Use a Multidrop Combi (Thermo Scientific) to seed 350 cells/well into nine Greiner 1536 well white/solid bottom, high base, TC plates in 5 ul/well of iHSKM growth medium (GM) without dexamethasone into columns 1+2. Add metal lids with gas-exchange holes
1b; Cells; 5 uL; Use a Multidrop Combi (Thermo Scientific) to seed 350 cells/well into nine Greiner 1536 well white/solid bottom, high base, TC plates in 5 ul/well of iHSKM GM without dexamethasone + 4 ng/ml IFN-b into columns 3 - 48. Add metal lids with gas-exchange holes
2; Incubate; 1 hr; Incubate at 37 C, 5% CO2, 95% RH
[…]

Row | SMILES | Potency
1 | Cc1c(N)cccc1C(F)(F)F | inactive
2 | CC(C)NCCCC1(C(N)=O)c2ccccc2-c2ccccc21 | inactive
3 | CNC[C@H](O)[C@@H](O)[C@H](O)[C@H](O)CO | inactive
4 | CC(NN)c1ccccc1 (stereo not given) | inactive
5 | Cc1oc(-c2ccccc2)nc1CCC(=O)c1ccc(CC2SC(=O)NC2=O)cc1 (stereo not given) | inactive
6 | CC(=O)OC/C=C(C)/C=C/C=C(C)/C=C/C1=C(C)CCCC1(C)C | inactive
7 | COCCc1ccccn1 | inactive
8 | CCCN(CCC)C(=O)C(CCC(=O)OCCCN1CCN(CCOC(=O)Cc2c(C)n(C(=O)c3ccc(Cl)cc3)c3ccc(OC)cc23)CC1)NC(=O)c1ccccc1 (stereo not given) | inactive
9 | CN1Cc2cc(C(=O)N3CCC(C4CCNCC4)CC3)ccc2NC(CC(=O)O)C1=O (stereo not given) | inactive
10 | Nc1c2ccccc2nc2ccccc12 | inactive
11 | Cc1coc2ccccc2c1=O | inactive
12 | Nc1ccc([N+](=O)[O-])c(C(F)(F)F)c1 | inactive
13 | COCCc1ccc(OCC2CO2)cc1 (stereo not given) | inactive
14 | Cc1ccc2c(Cl)cc(Cl)c(O)c2n1 | inactive
15 | O=C(c1ccco1)N1CCNCC1 | inactive
16 | COc1cc(/C=C/C(N)=O)cc(OC)c1OC | inactive
17 | Cc1cccc(N(C)C(=S)Oc2ccc3c(c2)CCC3)c1 | inactive
18 | OCCCc1ccccc1 | inactive
19 | O=C(Oc1ccccc1)c1cccc(C(=O)Oc2ccccc2)c1 | inactive
20 | CCc1cc2cc(OC)c(OC)cc2c(Cc2ccccc2)n1 | inactive

Row | SMILES | Potency
21 | O=C(CCC1CCN(Cc2ccccc2)CC1)c1ccc2c(c1)NCCCC2 | inactive
22 | Nc1c[n+](N2CCOCC2)no1 | inactive
23 | Cc1ccc(CCn2c3c(c4cc(Cl)ccc42)CN(C)CC3)cn1 | inactive
24 | CC(C)(C)C(O)/C=C/c1ccc2c(c1)OCO2 (stereo not given) | inactive
25 | N#CC1(c2ccc(F)cc2)CCC(=O)CC1 | inactive
26 | N#Cc1cc(NC(=O)C(=O)O)c(Cl)c(NC(=O)C(=O)O)c1 | inactive
27 | O=C(CCCl)NCCc1ccccc1 | inactive
28 | CCCC(=O)O[C@]1(C(=O)CCl)[C@@H](C)C[C@H]2[C@@H]3CCC4=CC(=O)C=C[C@]4(C)[C@@]3(F)C(=O)C[C@@]21C | inactive
29 | CN1CCCN(C(c2ccccc2)c2ccc(Cl)cc2)CC1 (stereo not given) | inactive
30 | CC(=O)O[C@H]1CC[C@@]2(C)C(=CC[C@@H]3[C@@H]2CC[C@]2(C)C(C(C)=O)=CC[C@@H]32)C1 | inactive
31 | CO[C@@H]1[C@@H](O[C@@H]2O[C@H](C)[C@@H](O[C@H]3C[C@@](C)(O)[C@@H](O)[C@H](C)O3)[C@H](N(C)C)[C@H]2O)[C@@H](CC=O)C[C@@H](C)[C@@H](O[C@@H]2CC[C@H](N(C)C)[C@@H](C)O2)/C=C/C=C/C[C@@H](C)OC(=O)C[C@H]1OC(C)=O | inactive
32 | CCCCC/C=C\C/C=C\CCCCCCCC(=O)NC(C)c1ccccc1 (stereo not given) | inactive
33 | [O-][n+]1cccc(/C(Cl)=N/OC[C@@H](O)CN2CCCCC2)c1 | inactive
34 | O=C(O)Cc1ccc(OCCNC[C@H](O)c2ccccc2)cc1 | inactive
35 | OC1(c2ccccc2)CCNCC1 | inactive
36 | O=C(COCCOCCOCC(=O)Nc1c(I)cc(I)c(C(=O)O)c1I)Nc1c(I)cc(I)c(C(=O)O)c1I | inactive
37 | O=C(c1cc(O)c(O)c(O)c1)c1ccc(O)c(O)c1O | inactive
38 | COc1ccc2nc(SCc3ncc(C)c(OC)c3C)[nH]c2c1 | inactive
39 | O=C(O)Cc1ccccc1Oc1ccc(Cl)cc1Cl | inactive
40 | CCCC(=O)O[C@]1(C(=O)CC)CC[C@H]2[C@@H]3CCC4=CC(=O)CC[C@]4(C)[C@H]3[C@@H](O)C[C@@]21C | inactive
